Legend:
U-2932 [1] = assay: growth inhibition by drug alone (1 - RLU/untreated control) (fraction); higher = stronger inhibition; conditions: 177Lu-lilotomab satetraxetan 0 ug/ml
Summary of the method: (§1)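 RIVA or U-2932 cells were left untreated or pretreated for 18 h with a radiolabelled anti-CD37 antibody conjugate (~600 MBq/mg) at 0.5 µg/ml for RIVA or 1 µg/ml for U-2932. The cells were then washed and seeded at 3,000 cells/well on plates pre-printed with the Selleck Cambridge Cancer Compound library, dosed at 10/100 nM for RIVA and 10/1,000 nM for U-2932. From day 3, RealTime-Glo luminescence was read daily after 1 h at 37°C. Growth inhibition was taken as one minus RLU over the mean of the untreated no-drug wells, of which there were 48 per plate.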

RIVA [2] = assay: as above; conditions: 177Lu-lilotomab satetraxetan 0 ug/ml
Summary of the method: as §1

U-2932 [3] = assay: growth inhibition by drug plus 177Lu-lilotomab satetraxetan (1 - RLU/untreated control) (fraction); higher = stronger inhibition; conditions: 177Lu-lilotomab satetraxetan 1 ug/ml
Summary of the method: as §1

RIVA [4] = assay: as above; conditions: 177Lu-lilotomab satetraxetan 0.5 ug/ml
Summary of the method: as §1

Structure (SMILES)	growth inhibition by drug alone (U-2932 [1]; 10 nM, time (day): 3)	growth inhibition by drug alone (U-2932 [1]; 10 nM, time (day): 4)	growth inhibition by drug alone (U-2932 [1]; 10 nM, time (day): 5)	growth inhibition by drug alone (U-2932 [1]; 10 nM, time (day): 6)	growth inhibition by drug alone (U-2932 [1]; 1000 nM, time (day): 3)	growth inhibition by drug alone (U-2932 [1]; 1000 nM, time (day): 4)	growth inhibition by drug alone (U-2932 [1]; 1000 nM, time (day): 5)	growth inhibition by drug alone (U-2932 [1]; 1000 nM, time (day): 6)	growth inhibition by drug alone (RIVA [2]; 10 nM, time (day): 3)	growth inhibition by drug alone (RIVA [2]; 10 nM, time (day): 4)	growth inhibition by drug alone (RIVA [2]; 10 nM, time (day): 5)	growth inhibition by drug alone (RIVA [2]; 10 nM, time (day): 6)	growth inhibition by drug alone (RIVA [2]; 100 nM, time (day): 3)	growth inhibition by drug alone (RIVA [2]; 100 nM, time (day): 4)	growth inhibition by drug alone (RIVA [2]; 100 nM, time (day): 5)	growth inhibition by drug alone (RIVA [2]; 100 nM, time (day): 6)	growth inhibition by drug plus 177Lu-lilotomab satetraxetan (U-2932 [3]; 10 nM, time (day): 3)	growth inhibition by drug plus 177Lu-lilotomab satetraxetan (U-2932 [3]; 10 nM, time (day): 4)	growth inhibition by drug plus 177Lu-lilotomab satetraxetan (U-2932 [3]; 10 nM, time (day): 5)	growth inhibition by drug plus 177Lu-lilotomab satetraxetan (U-2932 [3]; 10 nM, time (day): 6)	growth inhibition by drug plus 177Lu-lilotomab satetraxetan (U-2932 [3]; 1000 nM, time (day): 3)	growth inhibition by drug plus 177Lu-lilotomab satetraxetan (U-2932 [3]; 1000 nM, time (day): 4)	growth inhibition by drug plus 177Lu-lilotomab satetraxetan (U-2932 [3]; 1000 nM, time (day): 5)	growth inhibition by drug plus 177Lu-lilotomab satetraxetan (U-2932 [3]; 1000 nM, time (day): 6)	growth inhibition by drug plus 177Lu-lilotomab satetraxetan (RIVA [4]; 10 nM, time (day): 3)	growth inhibition by drug plus 177Lu-lilotomab satetraxetan (RIVA [4]; 10 nM, time (day): 4)	growth inhibition by drug plus 177Lu-lilotomab satetraxetan (RIVA [4]; 10 nM, time (day): 5)	growth inhibition by drug plus 177Lu-lilotomab satetraxetan (RIVA [4]; 10 nM, time (day): 6)	growth inhibition by drug plus 177Lu-lilotomab satetraxetan (RIVA [4]; 100 nM, time (day): 3)	growth inhibition by drug plus 177Lu-lilotomab satetraxetan (RIVA [4]; 100 nM, time (day): 4)	growth inhibition by drug plus 177Lu-lilotomab satetraxetan (RIVA [4]; 100 nM, time (day): 5)	growth inhibition by drug plus 177Lu-lilotomab satetraxetan (RIVA [4]; 100 nM, time (day): 6)
CC[C@H](CO)Nc1nc(NCc2ccccc2)c2ncn(C(C)C)c2n1 [Roscovitine (Seliciclib, CYC202)]	0.0612	0.034	-0.0433	-0.134	-0.0928	-0.0155	-0.074	-0.195	0.0751	0.0434	0.0188	-0.143	-0.0194	-0.0523	-0.0745	-0.157	0.0443	0.0516	0.0573	0.114	-0.105	0.0161	-0.0091	-0.013	0.429	0.539	0.544	0.554	0.49	0.54	0.55	0.531
Nc1nc(F)nc2c1ncn2[C@@H]1O[C@H](CO)[C@@H](O)[C@@H]1O [Fludarabine (Fludara)]	0.0811	0.031	-0.102	-0.129	0.0221	0.000892	-0.0649	-0.0258	0.0792	0.0421	0.0106	-0.266	-0.264	-0.213	-0.187	-0.228	0.0486	0.0769	0.126	0.16	0.00481	0.105	0.131	0.185	0.546	0.58	0.591	0.585	0.504	0.553	0.573	0.585
CCC(C)n1ncn(-c2ccc(N3CCN(c4ccc(OCC5COC(Cn6cncn6)(c6ccc(Cl)cc6Cl)O5)cc4)CC3)cc2)c1=O (stereo not drawn) [Itraconazole (Sporanox)]	0.0829	0.0704	0.0582	-0.11	0.0952	0.087	0.0678	-0.00563	-0.0197	0.0654	-0.0473	-0.325	-0.037	0.0162	0.00541	-0.0886	0.0224	0.0823	0.142	0.126	0.102	0.147	0.188	0.311	0.61	0.642	0.66	0.668	0.407	0.522	0.541	0.559
CC(NC(=O)c1ccccc1/N=C/c1c(O)ccc2ccccc12)c1ccccc1 (stereo not drawn) [Sirtinol]	0.0874	0.0846	0.0103	-0.0559	0.00453	0.0486	-0.0294	-0.196	-0.0251	0.00147	-0.0621	-0.367	-0.00236	-0.00311	-0.00892	-0.099	0.0459	0.0759	0.116	0.164	-0.00947	0.0904	0.0917	0.101	0.345	0.472	0.506	0.526	0.436	0.523	0.536	0.529
COc1ccc(C2CC(c3ccccc3)=NN2c2ccc(S(N)(=O)=O)cc2)cc1 (stereo not drawn)	0.0454	0.0281	-0.0412	-0.122	-0.0544	0.00397	-0.0999	-0.129	-0.0673	-0.122	-0.182	-0.683	-0.196	-0.182	-0.21	-0.396	0.0153	0.0306	0.0246	0.0751	-0.0784	0.0449	-0.00789	0.0654	0.344	0.49	0.534	0.554	0.412	0.495	0.491	0.476
CNC(=O)c1cc(Oc2ccc(NC(=O)Nc3ccc(Cl)c(C(F)(F)F)c3)c(F)c2)ccn1 [Regorafenib (BAY 73-4506)]	0.146	0.0913	0.0627	-0.0165	0.26	0.284	0.302	0.217	0.0302	0.118	0.0999	0.0537	0.189	0.262	0.302	0.293	0.125	0.179	0.283	0.319	0.269	0.291	0.39	0.48	0.632	0.688	0.717	0.733	0.463	0.581	0.629	0.644
O=NN(CCCl)C(=O)NC1CCCCC1 [Lomustine (CeeNU)]	0.0125	-0.0069	-0.0761	-0.178	-0.00465	0.00866	-0.0378	0.00712	-0.055	-0.0849	-0.137	-0.324	-0.313	-0.232	-0.254	-0.408	0.00156	0.0498	0.0878	0.11	-0.00262	0.0596	0.0893	0.149	0.573	0.596	0.607	0.603	0.383	0.486	0.488	0.501
COc1cc2nc(N3CCCN(C)CC3)nc(NC3CCN(Cc4ccccc4)CC3)c2cc1OC	0.128	0.0539	-0.00458	-0.0956	0.00727	0.0766	0.0688	0.0239	0.0768	0.122	0.055	-0.0793	0.209	0.192	0.165	0.117	0.0951	0.135	0.169	0.207	0.133	0.247	0.267	0.319	0.498	0.588	0.618	0.631	0.469	0.552	0.569	0.565
CC(C=CC(=O)NO)=CC(C)C(=O)c1ccc(N(C)C)cc1 (stereo not drawn) [Trichostatin A (TSA)]	0.0657	0.0558	0.00424	-0.0676	0.98	0.983	0.983	0.983	0.0108	-0.0626	-0.0672	-0.162	0.651	0.317	0.223	0.132	0.0166	0.0461	0.0335	0.0848	0.981	0.983	0.984	0.984	0.467	0.537	0.547	0.561	0.854	0.798	0.783	0.763
C[C@]12CC[C@H](O)CC1=CC[C@@H]1[C@@H]2CC[C@]2(C)C(c3cccnc3)=CC[C@@H]12 [Abiraterone (CB-7598)]	0.158	0.102	-0.102	-0.0433	0.0352	-0.0224	-0.154	-0.164	-0.0346	-0.0301	-0.224	-0.618	-0.373	-0.274	-0.381	-0.72	0.0329	0.0754	0.164	0.196	-0.00601	0.0151	0.0665	0.163	0.487	0.574	0.591	0.595	0.305	0.41	0.407	0.425
COc1ccc(-c2ccc3c(N4CCOC[C@@H]4C)nc(N4CCOC[C@@H]4C)nc3n2)cc1CO	0.165	0.142	0.0822	0.157	0.896	0.892	0.897	0.909	0.0033	-0.0925	-0.125	-0.292	0.617	0.609	0.575	0.472	0.124	0.14	0.163	0.253	0.899	0.893	0.902	0.923	0.495	0.529	0.545	0.545	0.749	0.763	0.762	0.744
O=C(O)c1ccc(-c2c[nH]c3ncc(-c4ccccc4)cc23)cc1C1CCCC1	0.092	0.0154	-0.12	-0.193	-0.0285	-0.0484	-0.0534	0.0115	-0.0813	-0.122	-0.138	-0.797	-0.515	-0.371	-0.364	-0.433	-0.00975	0.0274	-0.00811	0.0111	0.129	0.173	0.227	0.339	0.472	0.539	0.552	0.565	0.343	0.471	0.488	0.51
O=c1cc(N2CCOCC2)oc2c(-c3cccc4c3sc3ccccc34)cccc12	0.114	0.0778	-0.0783	-0.126	0.206	0.176	0.0314	-0.00386	0.21	0.183	0.173	-0.0317	-0.363	-0.241	-0.261	-0.43	0.0719	0.131	0.166	0.2	0.312	0.318	0.34	0.421	0.597	0.621	0.62	0.635	0.447	0.499	0.523	0.529
Cc1ccc([C@@H]2O[C@H](CO)[C@@H](O)[C@H](O)[C@H]2O)cc1Cc1ccc(-c2ccc(F)cc2)s1 [Canagliflozin]	-0.0178	-0.0268	-0.0429	0.0177	-0.0399	0.00599	-0.0361	-0.0715	-0.0859	-0.106	-0.126	-0.215	0.00364	-0.0271	-0.0583	-0.103	0.00296	0.0208	0.0301	0.162	-0.0686	0.0117	0.0289	0.0944	0.342	0.476	0.499	0.519	0.383	0.437	0.439	0.418

From the supplement of paper PMC6897291
